Screening data deposited in PubChem BioAssay by National Center for Advancing Translational Sciences (NCATS).
Hits are enriched below; roughly 3.2% of the tested compounds scored in any of these assays.
RGS12 GoLoco inh: RGS12 GoLoco-Gai1 interaction inhibition; Gai1:RGS12 GoLoco peptide FP, rhodamine, 10 min; Potency, µM (titrated, usually from 61.6 µM), actives largely listed as inhibitors; 0.44% of 230,000 active; AID 880; active = well fitted inhibition curve with a large enough effect, not every such curve was filed as active; inactive = no such curve, though single readings can be large or run the other way; also: nearly all actives have a fitted effect of over 30% in size
Target sequence (P63096 whole entry, looked up): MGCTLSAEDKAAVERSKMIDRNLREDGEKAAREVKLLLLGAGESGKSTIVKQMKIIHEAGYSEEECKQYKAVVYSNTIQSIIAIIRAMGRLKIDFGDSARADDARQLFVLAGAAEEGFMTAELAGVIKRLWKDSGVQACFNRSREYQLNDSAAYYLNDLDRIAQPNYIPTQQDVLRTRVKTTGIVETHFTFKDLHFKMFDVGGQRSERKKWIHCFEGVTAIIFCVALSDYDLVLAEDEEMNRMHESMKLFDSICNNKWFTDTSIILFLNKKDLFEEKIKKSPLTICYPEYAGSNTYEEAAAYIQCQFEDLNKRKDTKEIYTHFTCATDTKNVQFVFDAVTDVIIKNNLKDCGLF
Tau FP inhib: inhibitors of human tau fibril formation; 0.39% of 280,000 active; K18 P301L tau heparin fibrillization, Alexa594 FP, 6 h; P10636; Potency, µM (series often up to 57.7 µM), actives largely listed as inhibitors; AID 1468; also: nearly all actives have a fitted effect of over 55% in size
Target sequence (P10636 561-689 P618L limits assumed): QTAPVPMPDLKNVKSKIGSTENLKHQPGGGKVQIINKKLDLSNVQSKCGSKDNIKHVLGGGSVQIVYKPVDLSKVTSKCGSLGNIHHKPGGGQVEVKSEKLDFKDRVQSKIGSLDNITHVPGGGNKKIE
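Human K18 P301L fragment (15 uM unlabeled plus 0.24 uM Alexa 594-labeled) in 100 mM sodium acetate pH 7 with compound, aggregation induced by 20 uM heparin for 6 hr at 37 C. ThT (30 uM) added for 1 hr, then Alexa 594 FP read.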
TexasRed fluor: alters Texas Red total fluorescence, flagging assay interference; Potency, µM (highest dose often 106 µM); TRb/SRC2 Texas Red total fluorescence interference; 0.29% of 280,000 active; active = well fitted curve in either direction with a large enough effect; inconclusive = small, poorly fitted or top-dose-only effect
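Human TRβ ligand-binding domain (0.6 uM) and Texas Red SRC2 peptide (20 nM) in Tris buffer with 1 uM T3 and 5% DMSO were incubated with pinned compound for 5 hr at ambient temperature. Total fluorescence was computed as S + 2P (555/632 nm).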
Tau fibril ThT: tau fibrillization inhibition (ThT binding); 2.1% of 270,000 active; P10636; Potency, µM (series often up to 57.4 µM), hits mostly inhibitors; recombinant tau K18 P301L, heparin-induced fibrillization, ThT fluorescence; also: nearly all actives have a fitted effect of over 55% in size
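K18 P301L tau (15 uM + 0.24 uM Alexa 594-tagged), heparin 20 uM, NaOAc pH 7, 6 h 37 C; ThT 30 uM, 1 h RT, ex 450/em 510 nm.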
Tau fluor counter: counter-screen for tau fibril formation inhibitors. AID 1463. 0.93% of 280,000 active. Potency, µM (doses to about 57.7 µM). tau K18 P301L (four-repeat tau fragment) Alexa594 fluorescence, heparin fibrillization; also: nearly all actives have a fitted effect of over 55% in size
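Human K18 P301L tau (15 uM unlabeled plus 0.24 uM Alexa 594-labeled, final) in 100 mM sodium acetate pH 7 was mixed with compound and 20 uM heparin and incubated 6 hr at 37 C.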
TRb-SRC2 inh: TRbeta-SRC2 interaction inhibition | TRbeta-SRC2 peptide binding, fluorescence polarization; receptor liganded with 1 µM T3 | Potency, µM (top dose mostly 106 µM), most hits filed as inhibitors | 0.065% of 280,000 active; also: nearly all actives have a fitted effect of over 50% in size
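Human TRb ligand-binding domain (0.6 uM) is mixed with 20 nM Texas Red SRC2 peptide and 1 uM T3; after compound addition and 5 hr at ambient temperature, polarization is measured and normalized to unbound and bound controls.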
Hits are given with their value; [ ] = dose if it differs, or a comment. Unless noted, calls follow the shape of the dose curve; as a rule, active = well fitted curve in the direction sought with a large enough effect; inconclusive = small, poorly fitted or top-dose-only effect, or another doubt; inactive = no such curve, though single readings can be large; an effect the other way counts as inactive or inconclusive.

What do the screens show for `COc1cccc(CNCCCSc2nnnn2C)c1`?
Tau FP inhib: inactive; TexasRed fluor: 1000µM[quencher]; Tau fibril ThT: inactive; Tau fluor counter: inactive; TRb-SRC2 inh: inactive

Results for CCOc1ccc(C(=O)/C=C/Nc2ccc(S(=O)(=O)Nc3onc(C)c3C)cc2)cc1 ?
RGS12 GoLoco inh: inactive; Tau FP inhib: inactive; TexasRed fluor: inactive; Tau fibril ThT: inactive; Tau fluor counter: inactive; TRb-SRC2 inh: inactive

How did O=C(CCC(=O)Nc1ccccc1)N/N=C/C=C/c1ccccc1 do in these assays?
RGS12 GoLoco inh: inactive; Tau FP inhib: inactive; TexasRed fluor: inactive; Tau fibril ThT: inactive; Tau fluor counter: inactive; TRb-SRC2 inh: inactive

Results for CCC(C(=O)O)N1C(=O)/C(=C/C(C)=C/c2ccccc2)SC1=S (stereo not drawn) ?
RGS12 GoLoco inh: inactive; Tau FP inhib: inactive; TexasRed fluor: inactive; Tau fibril ThT: 17.8µM; Tau fluor counter: inactive; TRb-SRC2 inh: inactive

Results for COc1ccccc1N1CCN(c2nc(-c3ccccc3)cc(C(F)(F)F)n2)CC1 ?
RGS12 GoLoco inh: inactive; Tau FP inhib: inactive; TexasRed fluor: inactive; Tau fibril ThT: inactive; Tau fluor counter: inactive; TRb-SRC2 inh: inactive

What do the screens show for `COc1ccc(-c2cc(C(F)(F)F)n3nc(C(=O)Nc4cc(Cl)cc(Cl)c4)cc3n2)cc1`?
Tau FP inhib: inactive; TexasRed fluor: inactive; Tau fibril ThT: inactive; Tau fluor counter: inactive; TRb-SRC2 inh: inactive

How did Cc1ccccc1CCNC(=O)c1ccc2c(c1)nc1n2CCC(C)C1 (stereo not drawn) do in these assays?
Tau FP inhib: inconclusive; TexasRed fluor: inactive; Tau fibril ThT: inconclusive; Tau fluor counter: inactive; TRb-SRC2 inh: inactive

Results for CC1CC2(CCCCC2)Nc2ccc3ccccc3c21 (stereo not drawn) ?
RGS12 GoLoco inh: inactive; Tau FP inhib: inactive; TexasRed fluor: inactive; Tau fibril ThT: inconclusive; Tau fluor counter: inactive; TRb-SRC2 inh: inactive

How did N#Cc1c(/N=C/c2cccs2)sc2c1CCCCC2 do in these assays?
RGS12 GoLoco inh: inactive; Tau FP inhib: inactive; TexasRed fluor: inactive; Tau fibril ThT: 3.2µM; Tau fluor counter: inactive; TRb-SRC2 inh: inactive

Results for N#Cc1cc(O)c(-n2nnc3ccccc32)cc1C#N ?
RGS12 GoLoco inh: inactive; Tau FP inhib: inactive; TexasRed fluor: inactive; Tau fibril ThT: inactive; Tau fluor counter: inactive; TRb-SRC2 inh: inactive

Results for O=C1NC(=O)[C@@H]2C3c4ccccc4C=CN3[C@H](C(=O)c3cccs3)[C@H]12 (stereo partly drawn) ?
RGS12 GoLoco inh: inactive; Tau FP inhib: inconclusive; TexasRed fluor: inactive; Tau fibril ThT: 28µM; Tau fluor counter: inactive; TRb-SRC2 inh: inactive

What do the screens show for `COc1ccc(Cl)cc1C(Nc1cccnc1)c1ccc2cccnc2c1O` (stereo not drawn)?
RGS12 GoLoco inh: inactive; Tau FP inhib: inconclusive; TexasRed fluor: inactive; Tau fibril ThT: 28µM; Tau fluor counter: inactive; TRb-SRC2 inh: inactive

How did O=C(CCS(=O)(=O)c1ccc(Br)s1)Nc1cc(C(F)(F)F)cc(C(F)(F)F)c1 do in these assays?
Tau FP inhib: 20µM; TexasRed fluor: inconclusive; Tau fibril ThT: inactive; Tau fluor counter: inconclusive; TRb-SRC2 inh: inactive

How did COc1ccc2c([N+](=O)[O-])c(Cl)[nH]c2c1 do in these assays?
RGS12 GoLoco inh: inactive; Tau FP inhib: inconclusive; TexasRed fluor: inactive; Tau fibril ThT: 28.2µM; Tau fluor counter: inconclusive; TRb-SRC2 inh: inactive

Results for COc1ccc(C2=Nn3c(nnc3-c3ccc(OC)cc3OC)SC2)c(OC)c1 ?
TexasRed fluor: inactive; TRb-SRC2 inh: inactive

How did CC(C)(C)C(=O)c1sc(Nc2ccccc2)nc1N do in these assays?
RGS12 GoLoco inh: inactive; Tau FP inhib: inactive; TexasRed fluor: inactive; Tau fibril ThT: inconclusive; Tau fluor counter: inconclusive; TRb-SRC2 inh: inactive

What do the screens show for `O=Cc1ccc(Sc2nnc(-c3ccccc3)o2)c([N+](=O)[O-])c1`?
RGS12 GoLoco inh: inactive; Tau FP inhib: inconclusive; TexasRed fluor: inactive; Tau fibril ThT: 17.8µM; Tau fluor counter: 15.8µM[quencher]; TRb-SRC2 inh: inactive

Results for Oc1ccc(/C=N/Nc2ccc(C(F)(F)F)cn2)cc1 ?
RGS12 GoLoco inh: inactive; Tau FP inhib: inactive; TexasRed fluor: inactive; Tau fibril ThT: inconclusive; Tau fluor counter: 11µM[quencher]; TRb-SRC2 inh: inactive

How did CCOc1ccc(C2CC(=O)NC(NC(=O)c3ccc(C)cc3)=N2)cc1 (stereo not drawn) do in these assays?
Tau FP inhib: inactive; TexasRed fluor: inactive; Tau fibril ThT: inactive; Tau fluor counter: inactive; TRb-SRC2 inh: inactive

Results for Cc1cc(C)cc(NC(=O)Cn2c(=O)n(-c3ccc(C)c(C)c3)c(=O)c3oc4ccccc4c32)c1 ?
Tau FP inhib: inactive; TexasRed fluor: inactive; Tau fibril ThT: inactive; Tau fluor counter: inactive; TRb-SRC2 inh: inactive

How did CC(=O)Nc1ccc(S(=O)(=O)Oc2ccc3c(c2)C(C)=CC(C)(C)N3)cc1 do in these assays?
RGS12 GoLoco inh: inactive; Tau FP inhib: inconclusive; TexasRed fluor: inactive; Tau fibril ThT: inconclusive; Tau fluor counter: 14.1µM[quencher]; TRb-SRC2 inh: inactive

What do the screens show for `O=C(Oc1ccc(Cl)cc1)c1ccc(N2CCOCC2)c([N+](=O)[O-])c1`?
RGS12 GoLoco inh: inactive; Tau FP inhib: inactive; TexasRed fluor: inactive; Tau fibril ThT: inconclusive; Tau fluor counter: inconclusive; TRb-SRC2 inh: inactive

How did CCCCC1=CC2=C(OC(C)=O)C(=O)C(C)(OC(=O)c3ccco3)C(=O)C2=CO1 (stereo not drawn) do in these assays?
RGS12 GoLoco inh: inactive; Tau FP inhib: inconclusive; TexasRed fluor: inactive; Tau fibril ThT: inconclusive; Tau fluor counter: inactive; TRb-SRC2 inh: inactive

How did COc1ccc(-n2cc(C(=O)OCc3ccc(F)c(F)c3)c3ccccc3c2=O)cc1 do in these assays?
Tau FP inhib: inactive; TexasRed fluor: 0.079µM[quencher]; Tau fibril ThT: inactive; Tau fluor counter: inactive; TRb-SRC2 inh: inactive

How did O=C(O/N=C\c1ccc(N2CCOCC2)c([N+](=O)[O-])c1)c1ccccc1Cl do in these assays?
RGS12 GoLoco inh: inactive; Tau FP inhib: inactive; TexasRed fluor: inactive; Tau fibril ThT: 13µM; Tau fluor counter: inconclusive; TRb-SRC2 inh: inactive

What do the screens show for `CCn1cnc2cc(NCc3ccc(N(C)C)cc3)ccc21`?
RGS12 GoLoco inh: inactive; Tau FP inhib: inactive; TexasRed fluor: inactive; Tau fibril ThT: inconclusive; Tau fluor counter: 11.2µM[quencher]; TRb-SRC2 inh: inactive

What do the screens show for `NC(=O)[C@@H]1[C@@H]2C(=O)N(c3ccc(F)cc3)C(=O)[C@@H]2[C@H]2C=Cc3ccccc3N21`?
RGS12 GoLoco inh: inactive; Tau FP inhib: inconclusive; TexasRed fluor: inactive; Tau fibril ThT: 14µM; Tau fluor counter: inactive; TRb-SRC2 inh: inactive

What do the screens show for `O=c1[nH]c(=O)n(Cc2ccccc2)c2nc(-c3ccco3)cc(C(F)(F)F)c12`?
RGS12 GoLoco inh: inactive; Tau FP inhib: inactive; TexasRed fluor: inactive; Tau fibril ThT: inactive; Tau fluor counter: inactive; TRb-SRC2 inh: inactive
